# Pf Dd2 growth: inhibitors of Plasmodium falciparum Dd2 growth | Potency, µM (titrated, usually from 28.9 µM), inactives show at the top dose activity, negative = inhibition, actives largely listed as inhibitors | P. falciparum Dd2 growth, SYBR Green, 72 h | 120,000 tested, 4.3% active | AID 1347417; active = well fitted inhibition curve with a large enough effect;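 also: plate controls were DMSO vehicle for no effect and reference drug for full effect; nearly all actives have a fitted effect of over 65% in size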
#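 Infected erythrocytes (Dd2, 0.3% parasitemia, 2.5% hematocrit final) are added to compound in RPMI-1640/Albumax II medium, grown 72 h at 37C in low oxygen, then lysed with saponin/Triton-X containing SYBR Green and read by fluorescence.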
# Active calls of the source: *; i = inactive; [ ] = remark or other dose. Many of the other results were omitted from the sample, so hits are more common in it than they were. Potency is read from the fitted curve at half-maximal effect.
SMILES,Pf Dd2 growth
COc1ccc(-c2cc(N3CCC(NC(=O)c4cccc(OC(F)(F)F)c4)C3)n[nH]2)cc1 (centres undefined),-8%
O=C(c1ccc(Cl)cc1)N1CCC2(C1)C(=O)N(Cc1ccccc1)c1ccccc12 (centres undefined),-22%
Cc1ccc(C(=O)N2C[C@@H](Oc3ccccc3)C[C@H]2C(=O)N2CCOCC2)cn1,2%
c1nc(N2CCOCC2)c2c3c(sc2n1)CN(CC1CCCCC1)CC3,2.8µM*
CCOc1ccc(NC(=O)c2c(NC(=O)c3ccco3)sc3c2CCC(C(C)(C)C)C3)cc1 (centres undefined),10µM*
COc1ccc(-c2nc(C3CC3)nc3c2CCN(Cc2cc(C)on2)CC3)cc1,2.5µM*
CCOC(=O)c1c(NC(=O)CSc2cn(CCNC(=O)c3ccccc3OC)c3ccccc23)sc2c1CCC2,11µM*
CCc1ccc(-n2c(=O)c3cccnc3n2CC(=O)Nc2cc(F)ccc2F)cc1,5µM*
COc1ccc(OC)c(S(=O)(=O)N2Cc3ccccc3CC2C(=O)Nc2ccc(Cl)cc2)c1 (centres undefined),i
Cc1ccc(CN2CCC[C@H]2c2nc(-c3ccc(OC4CCCCC4)nc3)no2)cc1,-13%[44.1 µM]
C=CCNC(=O)C1CCN(C(=O)N2CC3CC(C2)[C@H]2CCCC(=O)N2C3)CC1 (some centres undefined),-5%
CCCN(CCC)CCCNC(=O)c1cn(CC)c2ccc(S(=O)(=O)N3CCc4ccccc4C3)cc2c1=O,-18%
O=C1COc2ccc(-c3ccsc3)nc2CN1Cc1ccc(C(F)(F)F)cc1,7.9µM*
COc1cc(-c2nc3ncccn3c2Nc2ccc(C)cc2C)ccc1O,13µM*
COCCn1cnc2ccc(-c3cccnc3OC)nc2c1=O,i
CCOc1ccc(CN2CCc3nc(N4CCN(c5ccccc5OC)CC4)ncc3C2)cc1OC,-23%
CN(CC1CCOCC1)C(=O)Cc1cccc(Cl)c1,5%
Cc1ccc(NC(=O)Cn2c(N3CCCCC3)nc(C)c(C)c2=O)cc1,i
O=C(Cc1cccc(Cl)c1)N1CCCC(c2nn(-c3cccc(Cl)c3)c(=O)[nH]2)C1 (centres undefined),10µM*
CCOc1ccc(C(=O)N2CCC3(CC2)C(=O)N(C)c2ccccc23)cc1OCC,13µM*
O[C@@H]1CCN(c2nccc(C3(c4ccccc4Cl)CCNCC3)n2)C1,-17%
COc1ccc(-n2c(SCCC(C)C)nc3sc4c(c3c2=O)CC(C(C)C)OC4)cc1 (centres undefined),1%
COc1ccc(C2C=C(c3ccc(Cl)cc3)Nc3nc(NC(=O)CCC(=O)O)nn32)cc1 (centres undefined),-5%
COc1ccccc1CN1C[C@@H]2C(=O)N(Cc3ccc4c(c3)OCO4)C(=O)[C@@H]2C1,12%
CCS(=O)(=O)N1CCCN(C)c2ccccc21,-19%
SMILES,Pf Dd2 growth
COc1ccc(C(=O)NCCc2ncc(C)n2Cc2ccc(F)cc2)cn1,-11%
COc1ccccc1C(=O)NC1CCN(c2cc(-c3ccc(Cl)cc3)[nH]n2)CC1,i
Cc1ccc(C(=O)NC2CC(=O)N(CCCc3ccccc3)C2)s1 (centres undefined),i
CC(C)N1CC2CCC(C1)N2Cc1ccc(-c2ccsc2)cc1,11µM*
COCCn1ncc(N2CCC(NC(=O)CC3CCCC3)CC2)cc1=O,11%
COc1ccc(C(=O)N2CCC3(CC2)NCCc2c3[nH]c3ccccc23)cc1,-18%
Cc1cc(C)cc(OCCn2c(CCNC(=O)C3CCCCC3)nc3ccccc32)c1,10%
CCS(=O)(=O)N1CCC2(CC1)CC(N1CCN(C(C)=O)CC1)CCO2 (centres undefined),24%
CN(C)C(=O)c1ccc2c(c1)n(Cc1ccc(F)cc1)c(=O)c1ccnn12,10µM*
CCN1CC(C(=O)NCc2cccc(OCc3ccccc3)c2)CC1=O (centres undefined),12%
COc1ccc(CNC(=O)[C@@H]2Cc3nc[nH]c3CN2Cc2ccc(CO)o2)cc1,i
Cc1ccc(C2C=C(c3ccccc3)Nc3nc(NS(C)(=O)=O)nn32)cc1 (centres undefined),107%[5.79 µM]
COc1ccc(CCNC(=O)C2CC(=O)N(CCc3ccccc3)C2)cc1OC (centres undefined),70%
CS(=O)(=O)N1CCCN(C(=O)c2ccsc2)CCNC(=O)CC1c1ccccc1 (centres undefined),3%
COc1ccc(-c2ccc3ncc(Nc4ccc5c(c4)OCCO5)n3n2)cc1OC,i
Cc1ccc(C(=O)NC2CCN(c3cc(-c4ccc(F)cc4)[nH]n3)C2)cc1 (centres undefined),i
CN(C)c1ccc(CNC(=O)Cn2c(-c3cccs3)cc3cc(Cl)ccc32)cc1,-6%
CC1=C[C@@H](CNCc2ccccc2O)[C@H](C(C)C)C[C@H]1Cc1nc2c(C)cccc2[nH]1,-25%[44.1 µM]
CCOc1ccccc1CN1CCC2(CCN(C(=O)c3ccc(OC)cc3)CC2)Oc2ccccc21,-20%
COc1cccc(-c2ccc(-c3nc(C4CCOC4)no3)o2)c1 (centres undefined),-6%
COc1ccc(-c2cc3ccc(O)c(CN4CCC(C)CC4)c3oc2=O)cc1OC,2.5µM*
C[S+](=O)([O-])c1ccc(-c2nc(C(=O)NC3CC3)n3ccccc23)cc1,i
O=C(c1nc(-c2ccccc2)c2ccccn12)N1CCOCC1,-27%[44.1 µM]
OC[C@@H]1CN(Cc2ccco2)C[C@H]1c1ccccn1,i
Cn1nc(C(=O)N2CCCCCCNC(=O)[C@@H]3CCCC[C@@H]32)c2ccccc21,2.2µM*
SMILES,Pf Dd2 growth
COC(=O)CNC(=O)C1CCc2nnc(C3CCN([S+](=O)([O-])c4ccccc4)CC3)n21 (centres undefined),1%
CCCCc1nn(CC(=O)N(C)Cc2ccc(C)o2)c(=O)n1CC,9%
CCNC(=O)Nc1ccc(OCC(=O)NC(C)c2ccc(OC)c(OC)c2)nc1 (centres undefined),-8%
CCOc1ccc(-c2cccc(NS(=O)(=O)c3ccc(C)s3)c2)nn1,-10%
Cc1cccc(NC(=O)Cn2c(=O)n(CC3CCC(C(=O)NCCc4ccccc4)CC3)c(=O)c3ccccc32)c1C (centres undefined),i
Cc1ccc(C2Cn3nnc(-c4nc(-c5ccc6c(c5)OCO6)no4)c3CO2)c(C)c1 (centres undefined),-12%
NC1CCCCN(C(=O)CCn2cc(Cl)cn2)C1 (centres undefined),0%
Cc1ccc(/C=C/c2nc3ccccc3n2S(=O)(=O)c2ccc(Br)cc2)cc1,5.6µM*
Cc1nc(-c2c3n(c(=O)n(CC(=O)Nc4cc(Cl)ccc4C)c2=O)CCCCC3)no1,0%
COCCNC(=O)c1ccc2c(c1)N(C)C(CC(=O)NC(C)C)CO2 (centres undefined),0%
Cc1cc(C(=O)N2CCC(c3nnc(Cn4ccnc4)n3C)CC2)cs1,0%
COCC(=O)N1CCN2C(=O)c3cc(-c4ccc5c(c4)OCO5)ccc3NC(=O)[C@H]2C1,i
N#Cc1cccc(NC(=O)c2ccc3c(c2)N(Cc2cccc(Cl)c2)C(=O)c2ccccc2S3(=O)=O)c1,2.2µM*

# Screening data as filed in PubChem BioAssay.
